# Screens deposited in PubChem by National Center for Advancing Translational Sciences (NCATS).
# Only some compounds are listed: those with a hit (about 7.9% of all), similar ones and a draw of the others.
# HT1080 IDH1KD tx = HT-1080 IDH1 knockdown cell toxicity (counter line). 2% of 360,000 active. HT-1080 IDH1 knockdown viability, ATP luminescence, 48 h. Potency, µM (series often up to 46.1 µM), inactives show at the top dose activity, negative = toxicity, usual class: cytotoxic. AID 686971;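 further: 0% = DMSO wells and -100% = cell-free medium wells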
#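 Luminescent ATP read-out (CellTiter-Glo, 10 min at room temperature) after 48 h compound exposure at 37 °C gave viability of IDH1-knockdown HT-1080 cells. Activity was normalised to DMSO and cell-free wells, then fitted as concentration-response curves.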
# SW480 rerep = DNA re-replication induction in SW480 cells; AID 624297; 1.8% of 340,000 active; Potency, µM (top dose mostly 46.1 µM), for the others: at the top dose re-replication activation, most hits filed as activators; SW480 DNA re-replication, Hoechst DNA content imaging, 48 h; further: % of control where 0% means no effect; nearly all actives have a fitted effect of over 55% in size
#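 Cells (250 per well) received 23 nL compound or DMSO by pin tool and were kept 48 hr at 37 C, 5% CO2. Nuclei were then stained with Hoechst for 40 min and scanned for DNA content.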
# MCF10A rereplic = induces DNA re-replication in MCF 10a normal breast cells; MCF 10A DNA re-replication, Hoechst nuclear intensity, 48 h; Potency, µM (titrated, usually from 46.1 µM), for the others: at the highest dose activity, positive = re-replication, usual class: activators; 2.9% of 350,000 active; AID 624296; further: % of control where 0% means no effect; nearly all actives have a fitted effect of over 50% in size
# HT1080NT lethal = kills 2HG-producing HT-1080-NT fibrosarcoma cells | HT-1080-NT fibrosarcoma viability, CellTiter-Glo ATP luminescence, 48 h | AID 686970 | 1.6% of 360,000 active | Potency, µM (doses to about 46.1 µM), for the others: at the highest dose activity, negative = less viability, usual class: cytotoxic;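 further: NT is the 2HG producing partner of a matched IDH1 knockdown line; 0% = DMSO-treated cells and -100% = media-only wells without cells; nearly all actives have a fitted effect of over 55% in size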
#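 HT-1080-NT fibrosarcoma cells (2HG-overproducing), 750 cells/well in RPMI with 5% FBS, dosed after 2 h and incubated 48 h at 37C. CellTiter-Glo luminescence normalized to DMSO and no-cell wells; concentration-response curves fitted and classed.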
# KB-V1 MDR tox = KB-V1 MDR subline cytotoxicity; Potency, µM (series often up to 46.1 µM), most hits filed as cytotoxic; AID 1347076; 3.4% of 400,000 active; KB-V1 MDR cells viability, CellTiter-Glo, 72 h; further: on the % scale 0 is the no-effect control and ±100 the full control effect; nearly all actives have a fitted effect of over 60% in size
#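 KB-V1 cells (P-gp-expressing MDR subline of KB-3-1) in phenol-red-free DMEM with 10% FBS were exposed to library compounds over a concentration series for 72 h at 37 degrees C. Viability read by CellTiter-Glo luminescence; concentration-effect curves fitted after normalization.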
# KB-3-1 cytotox = kills parental KB-3-1 adenocarcinoma cells. KB-3-1 viability, CellTiter-Glo ATP luminescence, 72 h. Potency, µM (highest dose often 46.1 µM), hits mostly cytotoxic. 1.4% of 400,000 active; further: on the % scale 0 is the no-effect control and ±100 the full control effect; nearly all actives have a fitted effect of over 60% in size
#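 Luminescent ATP read-out (CellTiter-Glo) measures survival of drug-naive KB-3-1 cells after 72 h compound exposure at 37 °C. Titration series was screened from lowest to highest concentration, with DMSO vehicle plates as background controls.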
# An asterisk follows results filed as active; i = inactive; ? = inconclusive; nt = no result given; ! = repeats disagree. The call rests on the fitted dose curve; in most records, active means well fitted curve in the direction sought with a large enough effect; inconclusive means small, poorly fitted or top-dose-only effect, or another doubt; inactive means no such curve, though single readings can be large; an effect the other way counts as inactive or inconclusive. Potency means the concentration at half of the fitted maximal effect.
SMILES,HT1080 IDH1KD tx,SW480 rerep,MCF10A rereplic,HT1080NT lethal,KB-V1 MDR tox,KB-3-1 cytotox
c1csc(-c2nc(N3CCOCC3)c3ccccc3n2)c1,-20.8%,5.3%,29.2%,-20.4%,?,i
COC(=O)c1ccccc1NC(=O)CSc1nc(-c2ccco2)cc(C(F)(F)F)n1,3.55µM*,0.2%,-0.1%,?,?,?
COc1ccccc1[C@H]1C(c2cccc(Cl)c2)=NN(c2ccccc2)[C@@H]1CO,?,?,?,?,i,i
COc1ccc(CNC(=O)C(C#N)c2nc3ccccc3nc2N2CCCC2)cc1 (configuration not stated),-4.3%,?,11.6µM*,-2.9%,i,i
CCOC(=O)C1CCN(c2cc(C)nc3cc(-c4cccc(F)c4)nn23)CC1,15.0%,?,4.11µM*,8.1%,i,i
COc1ccc(N2CCN(C(=O)CCc3c[nH]c4ccccc34)CC2)cc1,5.2%,8.7%,1.1%,-1.2%,i,i
Cn1cc([N+](=O)[O-])c(C(=O)NCc2cc3cc(Cl)ccc3[nH]2)n1,16.8%,-1.6%,26.4%,0.6%,i,9.2µM*
COc1ccccc1NC(=S)N(CCCN(C)C)Cc1cc2cc3c(cc2[nH]c1=O)OCO3,-3.3%,0.2%,-3.2%,-3.0%,i,i
Cc1nn2c(NCCN(C)C)c3c(nc2c1-c1ccccc1)CCCC3,14.6µM*,?,12.8%,14.6µM*,?,i
CC1(C(=O)NC(=S)N(Cc2ccccc2)c2ccccn2)CC1(Cl)Cl (configuration not stated),-11.2%,8.9%,4.7%,-5.2%,i,i
Cc1nn(C)c(Cl)c1NC(=O)OCc1ccc(Cl)cc1Cl,-26.0%,1.8%,?,-1.7%,2.59µM*,4.11µM*
O=C(c1ccc(Cl)cc1)C1CCCN(Cc2cccn2-c2ccccn2)C1 (configuration not stated),23.1µM*,2.1%,5.6%,16.4µM*,i,i
CC1Cc2nc(SCC(=O)N3CCc4ccccc43)n(C)c(=O)c2S1 (configuration not stated),-0.3%,-3.8%,6.9%,-0.6%,2.59µM*,i
O=C(OCc1nnc(-c2ccccc2)o1)c1ccccc1,5.8%,2.7%,8.9%,8.9%,i,i
CCN(C(=O)CSc1nc2ccccc2n1Cc1ccccc1C#N)c1ccccc1,nt,nt,nt,nt,i,i
COc1ccc(N(CC(=O)NC(C)(C)C)C(=O)CCC(=O)Nc2nccs2)c(OC)c1,1.1%,-0.2%,-0.1%,0.0%,i,i
O=c1[nH]c(Nc2ccccc2)cc2ccccc12,8.6%,19.1%,13µM*,2.1%,i,i
Cn1c(Nc2ccc(Cl)cc2)cc(=O)n(C)c1=O,3.6%,-2.6%,-14.7%,5.4%,?,i
O=c1[nH]c2ccccc2nc1/C=C/c1ccc(O)cc1,-24.4%,18.4µM*,8.2µM*,-0.8%,?,i
COCCCn1c(=N)c(C(=O)NC2CCCC2)cc2c(=O)n3ccccc3nc21,nt,nt,nt,nt,i,i
CC(C(=O)NCc1cccc(Cl)c1)N1C(=O)c2ccccc2C1=O (configuration not stated),22.8%,-7.9%,-2.9%,-0.8%,i,i
COc1cccc(OCC(=O)Nc2ccc(OC)c(OC)c2)c1,-8.8%,-6.2%,-4.3%,8.9%,i,i
COc1ccc(C(=O)OCC(=O)Nc2ccccc2)cc1[N+](=O)[O-],-0.5%,5.6%,-3.5%,5.9%,?,i
Cc1ccc2nc(SCC(=O)c3c(C)[nH]c4ccccc34)[nH]c2c1,-3.1%,8.9%,13µM*,-13.1%,?,i
